Measured values: PubChem BioAssay AID1117319 (Southern Research Institute, 2015)
Where “and” joins values, the source holds several entries; their conditions need not be identical. Equal entries are not always repeated. Out of some 260,000 compounds screened, about 1,500 (0.58%) were called active. Roughly 5% stayed inconclusive and do not appear here.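 Rule for the calls: active = inhibition above a set limit at one or more doses, reproduced on every date tested; inconclusive = results disagree between test dates, or hit never tested in dose response; inactive = the rest.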 A selection follows. Results with a measured potency or affinity are listed apart.

Biological target: Virion infectivity factor (Human immunodeficiency virus type 1 group M subtype B (isolate BH10)) + Virion infectivity factor (Human immunodeficiency virus type 1 group M subtype B (isolate BRU/LAI)) + Virion infectivity factor (Human immunodeficiency virus type 1 group M subtype B (isolate PCV12)) + Virion infectivity factor (Human immunodeficiency virus type 1 group M subtype B (isolate HXB2)) + DNA dC->dU-editing enzyme APOBEC-3G (Homo sapiens) (UniProt P69720+P69721+P69722+P69723+Q9HC16)
Experiment: inhibitors of Vif binding to APOBEC3G peptide, primary screen, biochemical, TR-FRET, GST-Vif 1-94, biotin-A3G peptide, dose response retest (AID 1117319);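 note: Vif residues 1-94 fused to GST binding biotinylated APOBEC3G peptide 110-148; 0% = full assay without inhibitor and 100% = GST in place of GST-Vif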
Details: hits give high values

inhibition, inactive:
CCNc1nc(NCC)nc(SCC(C)=O)n1 1.47%
NS(=O)(=O)c1ccc(CNC(=O)c2ccc(S(=O)(=O)NCc3ccco3)cc2)cc1 -7.37%
O=C(NCc1ccccc1F)c1ccc(S(=O)(=O)NCc2ccco2)cc1 1.91%
O=C(CCc1c[nH]c2ccccc12)NCc1ccco1 14.9%
O=C(Cc1c[nH]c2ccccc12)NCc1ccco1 -2.84%
O=C(NCCc1ccccc1)c1nc2ncccn2n1 8.66%
COc1ccc(NC(=O)CCNS(=O)(=O)c2cccc3nonc23)cc1Cl 7.84%
COc1ccc(/C=C(/CC(=O)NCc2ccc(Cl)cc2)c2nc3ccccc3s2)cc1 2.71%
COc1ccccc1/C=C(/CC(=O)NCc1ccc(F)cc1)c1nc2ccccc2s1 -7%
COc1ccc(Cl)cc1C(=O)Nc1ccccc1N1CCN(C)CC1 1.41%
COC(=O)/C(=C/c1ccco1)NC(=O)c1ccccc1 11.2%
O=C(Nc1ccc(C(=O)O)cc1)/C(=C\c1ccco1)NC(=O)c1ccccc1 26.2%
Fc1ccc(-c2cc(C(F)(F)F)nc(-n3cccn3)n2)cc1 21.7%
CCc1ccc2[nH]c(=O)c(C(c3nnnn3CCOC)N3CCN(c4ccc(F)cc4)CC3)cc2c1 (centres undefined) 9.01% and 16.1%
CCc1ccc2[nH]c(=O)c(C(c3nnnn3CCOC)N3CCN(c4ccccc4)CC3)cc2c1 (centres undefined) 9.41% and 22.6%
Cc1ccc(SCC(=O)NNC(=O)CCS(=O)(=O)c2ccc(C)cc2)cc1 -4.89%
CCOCCCNC(=O)c1ccccc1Br 79.3%
CCCNC(=O)c1ccccc1C(=O)NCCC -3.84%
Cc1nn(-c2ccccc2)c(C)c1C1C(C#N)=C(N)Oc2n[nH]c(C)c21 (centres undefined) -0.66%
CCCCC(=O)Nc1cccc(-c2csc(-c3ccccc3)n2)c1 -12.6%
O/N=C1\CC(O)Cc2nonc21 (centres undefined) -4.67%
CCCC(c1nnnn1CC(=O)OCC)N(Cc1cc2ccc(C)cc2[nH]c1=O)C1CCCC1 (centres undefined) 4.45% and 9.64%
CCCC(c1nnnn1CC(=O)OCC)N(Cc1cc2c(C)cc(C)cc2[nH]c1=O)C1CCCC1 (centres undefined) 68.5%
O=C(Nc1ncn[nH]1)c1ccccc1O -9.78%
COc1ccc(N2C(=O)C3C4C=CC(C4)C3C2=O)c(OC)c1 (centres undefined) 1.91%
COc1ccc(NC(=O)CN2CCN(c3ccccc3F)CC2)cc1 8.91%
COC(=O)c1ccc(CN(C(=O)N2CCN(C)CC2)S(=O)(=O)c2ccc(C)cc2)cc1 2.32%
O=C(CSc1nc(-c2ccco2)cc(C(F)(F)F)n1)N1CCCc2ccccc21 -15.3% and -9.35%
CN1CCN(C(=O)CSc2nc(-c3ccco3)cc(C(F)(F)F)n2)CC1 -4.57%
O=C(Nc1ccc(F)cc1)C(=O)C1C(=O)Nc2ccccc21 (centres undefined) -6.37%
Cc1ccc(NC(=O)C(=O)NCc2ccc(/C=N/NC(=O)c3c(C)nc4cc(C)ccn34)o2)cc1 19.2%
Cc1ccc(NC(=O)C(=O)NCc2ccc(/C=N/NC(=O)c3c(C)nc4ccccn34)o2)cc1 26.2%
CCOC(=O)c1ccc(NC(=O)C(=O)NCc2ccc(/C=C(/C#N)C(=O)NCCOC)o2)cc1 -2.3%
Cc1ccc(NC(=O)C(=O)NCc2ccc(/C=C(/C#N)C(=O)NCc3cccnc3)o2)cc1 7.86%
CCOC(=O)C1=C(O)/C(=C\c2cccs2)N=C1C 15.1%
COC(=O)C1=C(O)/C(=C\c2ccc(OCC(=O)Nc3ccccc3)cc2)N=C1C -9.89%
CCOC(=O)C1=C(O)/C(=C\c2sccc2C)N=C1C 0.95%
O=C(NCc1ccc(/C=c2\sc3n(c2=O)CCN=3)o1)C(=O)Nc1ccccc1 -17%
O=C(COC(=O)/C=C/c1cccc(Br)c1)NCCC1=CCCCC1 12.4%
Cc1cc(C(=O)N2CCN(c3ccccc3Cl)CC2)c(C)o1 3.3%
C=CCNc1nc(-c2ccc(OC)cc2OC)cs1 -8.96%
COc1cc(NC(=O)COc2ccc(Cl)cc2)ccc1NC(=O)C(C)C 1.28%
CCCSc1cc(N)cc([N+](=O)[O-])c1 -12.3%
CCN(CC)CCN(C(=O)CCS(=O)(=O)c1ccccc1)c1nc2cc(C)cc(C)c2s1 7.31%
O=C(CSc1ncn[nH]1)Nc1ccc2c(c1)CCC2 -3.75%
CCCOc1ccc(/C=N/NC(=S)Nc2ccccc2[N+](=O)[O-])c(O)c1 5.31%
O=S(=O)(c1ccc(NC(=S)N/N=C/c2ccc(N3CCOCC3)cc2)cc1)N1CCOCC1 0.51%
O=[N+]([O-])c1cc(/C=N/NC(=S)Nc2ccccc2Cl)ccc1Cl 8.67%
N#Cc1ccc(/C=N/NC(=S)Nc2ccc(S(=O)(=O)N3CCOCC3)cc2)cc1 27.6%
CCOc1ccc(/C=N/NC(=O)C(OC)c2ccccc2)cc1 (centres undefined) -8.04%
Cc1nnc(N(C)C(=O)c2cccnc2)s1 -3.79%
COc1ccc(/C=N/NC(=O)c2ccccc2O)cc1Cn1cc([N+](=O)[O-])cn1 22.8%
COc1cc(C(=O)N/N=C/c2ccc(OC)c(CN3CCN(c4ccc(F)cc4)CC3)c2)ccc1O -4.76%
COc1ccc(/C=N/NC(=O)c2ccccc2)cc1CN1CCN(c2ccc(F)cc2)CC1 1.7%
COc1ccc(/C=N\NC(=O)c2cccc([N+](=O)[O-])c2)cc1Cn1cc([N+](=O)[O-])cn1 9.14%
CC(=O)Oc1cc2c(cc1OC(C)=O)C(=O)CCCC2 -3.59%
CCc1cccc2c(C(=O)CSc3nncn3C)c[nH]c12 3.36%
O=C(COC(=O)c1ccccn1)NCc1cccc(Cl)c1 11.7%
CCC1CCCCN1C(=O)c1ccccc1OC1CCN(S(C)(=O)=O)CC1 (centres undefined) 6.69%
Cc1c(Cl)cc(C(C)C)c(O)c1CN1CCOCC1 -0.22%
Oc1c(CN2CCOCC2)cc(-c2ccccc2)cc1CN1CCOCC1 2.33%
O=C(NCCCN1CCOCC1)c1csc2c1CCCC2 -1.89%
CCOc1ccc(-c2cc(C(=O)NCCCN3CCOCC3)c3ccccc3n2)cc1 -4.67%
O=C1NC(c2cn(-c3ccccc3)nc2-c2cccs2)C(C(=O)c2cccnc2)C(O)(C(F)(F)F)N1 (centres undefined) 1.08%
COc1ccc(C2NC(=O)NC(O)(C(F)(F)F)C2C(=O)c2ccccc2)cc1OC (centres undefined) -3.65%
CCC(Oc1ccccc1)C(=O)Nc1ccc(S(=O)(=O)N2CCOCC2)cc1 (centres undefined) 15.9%
CCc1nc(SCC(=O)N2CCCC2)c2ccccc2n1 14.3%
CCOc1cc(C(=O)Nc2ccc(N3CCOCC3)cc2)cc(Br)c1OC 12.9%
O=S(=O)(Nc1cc(C(F)(F)F)ccc1N1CCOCC1)c1ccccc1 2.04%
Cc1ccc(S(=O)(=O)Nc2cc(C(F)(F)F)ccc2N2CCOCC2)cc1 1.57%
COc1ccc(NS(=O)(=O)c2cccc(C(=O)NCC3CCCO3)c2)cc1 (centres undefined) 1.68%
COc1ccccc1N1CCN(CC(=O)Nc2cccc(F)c2)CC1 -5.83%
O=C(CN1CCN(Cc2ccccc2)CC1)Nc1ccc2c(c1)CCC2 -3.36%
O=C(CN1CCCC1)Nc1ccc2c(c1)CCC2 -3.44%
CC1CCN(CCNC(=O)c2ccc(NC(=O)C3CCCO3)cc2)CC1 (centres undefined) 2.71%
O=C(Nc1ccc2c(c1)CN(Cc1ccccc1O)CC2)C1CCCO1 (centres undefined) -4.54%
CCc1ccc(CC)c(S(=O)(=O)Nc2ccc(O)c(C(=O)O)c2)c1 -4.21%
O=C(O)c1ccc(NS(=O)(=O)c2cc(Cl)ccc2Cl)cc1O 3.01%
O=C(Nc1ccc(Br)cc1)C1CCN(C(=O)c2ccc(F)cc2)CC1 -10.6%
CCOC(=O)c1cnc(SCC(=O)OCC(=O)N(CC)C2CCS(=O)(=O)C2)nc1N (centres undefined) 4.12%
COc1cccc(NC(=O)CN(C)C(=O)/C=C/c2cn(Cc3ccccc3)nc2-c2cccnc2)c1 -9.6%
Cc1ccc(S(=O)(=O)N2CCN(C(C(=O)Nc3ccc(F)cc3)c3ccccc3)CC2)cc1 (centres undefined) 69.8%
O=C(Nc1ccc(F)cc1)C(c1ccccc1)N1CCN(S(=O)(=O)c2c(F)cccc2F)CC1 (centres undefined) 22.6%
COC(=O)CCC(=O)OC1(C)C(=O)C=C2C=C(C3CC3)N(CCCOC(C)C)C=C2C1=O (centres undefined) 20.5%
CC(C)OCCCN1C=C2C(=O)C(C)(OC(=O)CCc3ccccc3)C(=O)C=C2C=C1c1ccc(C#N)cc1 (centres undefined) 12.3%
COc1ccc(N2C=C3C(=O)C(C)(OC(=O)CCc4ccccc4)C(=O)C=C3C=C2c2ccc(C#N)cc2)cc1 (centres undefined) 11.3%
COC(=O)CCC(=O)OC1(C)C(=O)C=C2C=C(C3CC3)N(Cc3ccc(OC)cc3)C=C2C1=O (centres undefined) 31.5%
O=[N+]([O-])c1ccc2nc(SCc3ccccc3Cl)sc2c1 2.57%
CC(C)n1c(SCC(=O)N2c3ccccc3Sc3ccccc32)nc2c1c(=O)n(C)c(=O)n2C 1.71%
